# Laboratory results published in PubChem BioAssay (Tox21).
# Activity calls are given as the source filed them. A call without a number means that no potency is given here. Unless noted, calls follow the shape of the dose curve; as a rule, active = well fitted curve in the direction sought with a large enough effect in the repeat runs; inconclusive = weak or mixed curves; inactive = no such curve, though single readings can be large; an effect the other way counts as inactive or inconclusive.
# Legend:
# [1] = qHTS assay to test for compound auto fluorescence at 535 nm (green) in HEK293 cells (AID 720680)
# [2] = qHTS assay to test for compound auto fluorescence at 460 nm (blue) in HEK293 cell free culture (AID 720681)
# Method in brief: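 Compounds were added to cell-free DMEM with 10% FBS and fluorescence read directly. The blue channel used 405 nm excitation and 460 nm emission, with triamterene as the reference fluorophore.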
# [3] = qHTS assay to test for compound auto fluorescence at 535 nm (green) in HEK293 cell free culture (AID 720682)
# Method in brief: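 No cells present: wells hold DMEM supplemented with 10% FBS, into which compound or vehicle is pinned. Green emission is then recorded (485 nm excitation, 535 nm emission) and scaled to fluorescein.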
# [4] = qHTS assay to test for compound auto fluorescence at 590 nm (red) in HEK293 cell free culture (AID 720683)
# Method in brief: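 Cell-free wells of DMEM with 10% FBS received compound, and intrinsic fluorescence was read at excitation/emission 540/590 nm. Values expressed as equivalence to Rose Bengal sodium.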
# [5] = qHTS assay to test for compound auto fluorescence at 590 nm (red) in HepG2 cell free culture (AID 720684)
# Method in brief: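 Auto fluorescence equivalency versus Rose Bengal sodium, red channel Ex/Em 540/590 nm; compounds in cell-free MEM/10% FBS; DMSO vehicle control.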
# [6] = qHTS assay to test for compound auto fluorescence at 460 nm (blue) in HepG2 cell free culture (AID 720685)
# Method in brief: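 Cell-free plates of MEM plus 10% FBS received 23 nL compound or DMSO vehicle; blue-channel (405/460 nm) intensity scored against triamterene as reference fluorophore.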
# [7] = qHTS assay to test for compound auto fluorescence at 535 nm (green) in HepG2 cell free culture (AID 720686)
# [8] = qHTS assay to test for compound auto fluorescence at 460 nm (blue) in HepG2 cells (AID 720687)
# Method in brief: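 HepG2 cells in MEM with 10% FBS, attached overnight at 37 C, were exposed to compound or DMSO for 1 hr at 37 C, 5% CO2. Blue fluorescence was read at 405/460 nm, with triamterene as reference fluorophore.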
# [9] = target: Glucocorticoid receptor (Homo sapiens) (UniProt P04150); experiment: qHTS assay to identify small molecule agonists of the glucocorticoid receptor (GR) signaling pathway (AID 720691; active = well fitted activation curve with a large enough effect in the signal ratio in the repeat runs, not every such curve was filed as active; inconclusive = weak or mixed curves, or effect the other way; inactive = no such curve, though single readings can be large or run the other way; the % refers to the signal ratio; also: potency is read from the fitted curve at half-maximal effect); conditions: GR-bla HeLa, beta-lactamase reporter ratio, 18 h; activation: at 62.4 µM (top of the series)
# Method in brief: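 Cells: GR-bla HeLa, endogenous GR with stably integrated GRE-beta-lactamase reporter. Treatment 18 h, 37 C, compounds delivered in DMSO. Detection via LiveBLAzer B/G FRET substrate, 2 h RT, fluorescence intensity.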
# [10] = target: Glucocorticoid receptor (Homo sapiens) (UniProt P04150); experiment: qHTS assay to identify small molecule antagonists of the glucocorticoid receptor (GR) signaling pathway (AID 720692; active = well fitted inhibition curve with a large enough effect in the signal ratio in the repeat runs, not every such curve was filed as active; inconclusive = weak or mixed curves, or effect the other way; inactive = no such curve, though single readings can be large or run the other way; the % refers to the signal ratio; also: potency is read from the fitted curve at half-maximal effect)
# Method in brief: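 Quantitative HTS in antagonist format: HeLa cells expressing endogenous GR and a stably integrated GRE-bla reporter, stimulated with 5 nM dexamethasone (final) alongside test compounds for 18 h.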
# [11] = qHTS assay to identify small molecule antagonists of the glucocorticoid receptor (GR) signaling pathway - cell viability counter screen (AID 720693); also: nearly all actives have a fitted effect of over 55% in size; also: potency is read from the fitted curve at half-maximal effect
# [12] = qHTS assay to identify small molecule antagonists of the androgen receptor (AR) signaling pathway using the MDA cell line - cell viability counter screen (AID 743041; also: nearly all actives have a fitted effect of over 45% in size)
# Method in brief: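 Compound exposure lasted 16 h at 37C in MDA-kb2 AR-luc cells stimulated with R1881. Protease-based CellTiter-Fluor reagent was applied for the final 30 min and fluorescence measured.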
# [13] = qHTS assay for identifying genotoxic compounds that show differential cytotoxicity against isogenic chicken DT40 cell lines with known DNA damage response pathways - wild type cell line (AID 743012); also: nearly all actives have a fitted effect of over 60% in size; also: potency is read from the fitted curve at half-maximal effect
# Method in brief: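 Luminescent ATP viability signal (CellTiter-Glo, 30 min RT) recorded after wild type DT40 cells were incubated with compounds for 40 h at 37 C/5% CO2.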
# [14] = qHTS assay for identifying genotoxic compounds that show differential cytotoxicity against isogenic chicken DT40 cell lines with known DNA damage response pathways - Rev3 mutant cell line (AID 743014); also: nearly all actives have a fitted effect of over 55% in size; also: potency is read from the fitted curve at half-maximal effect
# [15] = qHTS assay for identifying genotoxic compounds that show differential cytotoxicity against isogenic chicken DT40 cell lines with known DNA damage response pathways - Rad54/Ku70 mutant cell line (AID 743015); also: nearly all actives have a fitted effect of over 60% in size; also: potency is read from the fitted curve at half-maximal effect
# [16] = qHTS assay to identify small molecule antagonists of the androgen receptor (AR) signaling pathway - cell viability counter screen (AID 743033; also: nearly all actives have a fitted effect of over 45% in size)
# [17] = target: Androgen receptor (Homo sapiens) (UniProt P10275); experiment: qHTS assay to identify small molecule antagonists of the androgen receptor (AR) signaling pathway (AID 743035; active = well fitted inhibition curve with a large enough effect in the signal ratio in the repeat runs, not every such curve was filed as active; inconclusive = weak or mixed curves, or effect the other way; inactive = no such curve, though single readings can be large or run the other way; the % refers to the signal ratio; also: potency is read from the fitted curve at half-maximal effect)
# Method in brief: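 Quantitative HTS of the Tox21 10K library used HEK293 AR-UAS-bla cells stimulated with R1881 alongside compound for 16 h at 37C, followed by beta-lactamase FRET detection (LiveBLAzer B/G, 2 h, RT).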
# [18] = target: Androgen receptor (Homo sapiens) (UniProt P10275); experiment: qHTS assay to identify small molecule agonists of the androgen receptor (AR) signaling pathway using the MDA cell line (AID 743040; also: nearly all actives have a fitted effect of over 20% in size)
# Method in brief: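 Testing was done with the MDA-kb2 AR-luc line, a human breast carcinoma stably transfected with MMTV-luciferase containing AR and GR response elements. Cells were exposed 16 h at 37C before ONE-Glo luminescence detection.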
# [19] = target: Androgen receptor (Homo sapiens) (UniProt P10275); experiment: qHTS assay to identify small molecule antagonists of the androgen receptor (AR) signaling pathway using the MDA cell line (AID 743042; also: nearly all actives have a fitted effect of over 55% in size; also: potency is read from the fitted curve at half-maximal effect)
# Method in brief: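 MDA-kb2 breast carcinoma cells carrying MMTV-luciferase (AR/GR responsive) were co-treated with compounds and the agonist R1881 for 16 h at 37C. Inhibition read as ONE-Glo luminescence; CellTiter-Fluor fluorescence measured in parallel for cytotoxicity.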
# [20] = target: Androgen receptor (Homo sapiens) (UniProt P10275); experiment: qHTS assay to identify small molecule agonists of the androgen receptor (AR) signaling pathway (AID 743036; active = well fitted activation curve with a large enough effect in the signal ratio in the repeat runs, with a control signal flat, not every such curve was filed as active; inconclusive = weak or mixed curves, or effect the other way; inactive = no such curve, though single readings can be large or run the other way; the % refers to the signal ratio)
# Method in brief: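 Quantitative HTS of the Tox21 10K library in HEK293 cells bearing a stably integrated UAS-controlled beta-lactamase reporter. Compound exposure lasted 16 h at 37C. Reporter activity was detected by FRET substrate fluorescence after 2 h at room temperature.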
# Sequence of Androgen receptor (Homo sapiens) (P10275 whole entry, looked up): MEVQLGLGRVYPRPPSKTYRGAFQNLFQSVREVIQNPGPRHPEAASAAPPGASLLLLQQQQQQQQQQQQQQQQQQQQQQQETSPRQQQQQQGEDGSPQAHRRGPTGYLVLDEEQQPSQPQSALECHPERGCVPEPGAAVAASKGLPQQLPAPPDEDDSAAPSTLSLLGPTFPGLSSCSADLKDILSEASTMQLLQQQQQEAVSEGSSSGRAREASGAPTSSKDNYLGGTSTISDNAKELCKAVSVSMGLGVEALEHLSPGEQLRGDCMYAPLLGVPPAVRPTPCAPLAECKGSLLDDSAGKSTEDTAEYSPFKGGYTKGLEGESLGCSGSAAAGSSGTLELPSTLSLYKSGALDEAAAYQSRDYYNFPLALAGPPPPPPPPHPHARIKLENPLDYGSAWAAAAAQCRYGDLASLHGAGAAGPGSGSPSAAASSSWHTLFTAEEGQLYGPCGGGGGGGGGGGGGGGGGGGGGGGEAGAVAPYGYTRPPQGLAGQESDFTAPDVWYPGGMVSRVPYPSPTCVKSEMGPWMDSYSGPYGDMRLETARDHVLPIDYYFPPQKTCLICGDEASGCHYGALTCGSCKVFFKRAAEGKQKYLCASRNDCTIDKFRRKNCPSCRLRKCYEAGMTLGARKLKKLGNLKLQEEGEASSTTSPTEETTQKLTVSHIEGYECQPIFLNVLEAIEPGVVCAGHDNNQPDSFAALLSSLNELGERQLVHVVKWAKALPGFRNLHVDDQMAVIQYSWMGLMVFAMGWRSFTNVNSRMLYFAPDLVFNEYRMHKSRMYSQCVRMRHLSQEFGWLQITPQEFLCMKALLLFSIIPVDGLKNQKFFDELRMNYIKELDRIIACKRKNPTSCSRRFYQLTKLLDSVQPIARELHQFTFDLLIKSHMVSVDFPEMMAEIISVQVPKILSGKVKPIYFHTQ
# Sequence of Glucocorticoid receptor (Homo sapiens) (P04150 whole entry, looked up): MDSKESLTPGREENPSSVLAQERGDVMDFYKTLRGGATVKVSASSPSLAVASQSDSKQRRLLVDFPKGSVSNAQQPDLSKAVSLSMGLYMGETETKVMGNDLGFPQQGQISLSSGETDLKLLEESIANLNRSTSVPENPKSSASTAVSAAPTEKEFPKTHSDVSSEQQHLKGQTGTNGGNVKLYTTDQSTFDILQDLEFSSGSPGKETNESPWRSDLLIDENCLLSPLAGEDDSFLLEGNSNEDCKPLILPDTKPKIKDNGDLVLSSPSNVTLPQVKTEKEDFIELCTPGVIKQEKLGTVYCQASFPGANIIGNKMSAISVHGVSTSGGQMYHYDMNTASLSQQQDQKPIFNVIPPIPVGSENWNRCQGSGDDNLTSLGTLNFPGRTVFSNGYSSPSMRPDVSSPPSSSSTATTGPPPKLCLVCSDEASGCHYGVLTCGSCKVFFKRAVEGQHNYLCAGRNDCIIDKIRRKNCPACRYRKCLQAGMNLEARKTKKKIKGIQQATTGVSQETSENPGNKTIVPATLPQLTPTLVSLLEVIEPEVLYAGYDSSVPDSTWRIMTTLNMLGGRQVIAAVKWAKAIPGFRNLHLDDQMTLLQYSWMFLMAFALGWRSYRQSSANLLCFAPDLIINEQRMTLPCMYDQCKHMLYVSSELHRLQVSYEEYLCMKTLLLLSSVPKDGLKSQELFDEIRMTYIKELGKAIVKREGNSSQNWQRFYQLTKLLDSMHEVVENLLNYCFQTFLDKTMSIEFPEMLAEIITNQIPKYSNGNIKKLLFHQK
SMILES,Potency [1],Potency [2],Potency [3],Potency [4],Potency [5],outcome [6],Potency [7],outcome [8],Potency [9],Potency [10],Potency [11],Potency [12],Potency [13],Potency [14],Potency [15],Potency [16],Potency [17],Potency [18],Potency [19],Potency [20]
CC(C)(CO)[C@@H](O)C(=O)NCCC(=O)NCCSSCCNC(=O)CCNC(=O)[C@H](O)C(C)(C)CO,inactive,inactive,inactive,inactive,inactive,inactive,inactive,inactive,inactive,inactive,inactive,inactive,–,–,–,–,–,–,–,–
O=c1oc2cc(O)ccc2s1,inactive,inactive,inactive,inactive,inactive,inactive,inactive,inactive,inactive,–,inactive,–,inactive,inactive,inactive,inactive,–,–,–,–
CN(C)CCC=C1c2ccccc2C(C)(C)c2ccccc21,inactive,inactive,inactive,inactive,inactive,inactive,inactive,inactive,inactive,–,inactive,–,9.44 µM (active),13.3 µM (active),13.3 µM (active),–,–,–,–,–
CN[C@H]1CCc2cc(OC)c(OC)c(OC)c2-c2ccc(OC)c(=O)cc21,inactive,inactive,inactive,inactive,inactive,inactive,inactive,inactive,inactive,–,inactive,inactive,0.0473 µM (active),0.0531 µM (active),0.0531 µM (active),inactive,0.0601 µM (active),inactive,inactive,–
CC[C@@]1(O)C[C@H](O[C@H]2C[C@H](N(C)C)[C@H](O[C@H]3C[C@H](O)[C@H](O[C@H]4CCC(=O)[C@H](C)O4)[C@H](C)O3)[C@H](C)O2)c2c(cc3c(c2O)C(=O)c2c(O)cccc2C3=O)[C@H]1C(=O)OC,inactive,inactive,inactive,inactive,inactive,inactive,inactive,inactive,10.7 µM [inconclusive] (active),–,2.39 µM (active),–,0.0531 µM (active),0.0531 µM (active),0.0422 µM (active),–,–,–,–,–
O=C(O)[C@H](CC(=O)N1C[C@H]2CCCC[C@H]2C1)Cc1ccccc1,inactive,inactive,inactive,inactive,inactive,inactive,inactive,inactive,inactive,inactive,inactive,inactive,–,–,inactive,inactive,–,–,–,–
CN(C)C(=O)CCSC(SCCC(=O)O)c1cccc(/C=C/c2ccc3ccc(Cl)cc3n2)c1 (stereo unspecified),inactive,inactive,inactive,inactive,inactive,inactive,inactive,inactive,inactive,8.49 µM (active),–,–,–,–,–,inactive,–,inactive,inactive,–
O=C(CCCCCCCCCCCCC1CCCC1)Nc1ccc(S(=O)(=O)c2ccc(NC(=O)CCCCCCCCCCCCC3CCCC3)cc2)cc1,inactive,inactive,inactive,inactive,inactive,inactive,inactive,inactive,inactive,inactive,inactive,inactive,–,–,inactive,inactive,–,–,–,–
CCCCCCCCCCCCCCCC(=O)OC[C@@H](COP(=O)([O-])OCC[N+](C)(C)C)OC(=O)CCCCCCCCCCCCCCC,inactive,inactive,inactive,inactive,inactive,inactive,inactive,inactive,inactive,inactive,–,–,inactive,–,–,inactive,–,inactive,inactive,inactive
O=C(O)c1cc(N=Nc2ccc(O)c(C(=O)O)c2)ccc1O,inactive,inactive,inactive,inactive,inactive,inactive,inactive,inactive,inactive,inactive,inactive,–,–,–,inactive,inactive,inactive,inactive,inactive,inactive
O=[N+]([O-])c1c(Cl)cccc1-c1c[nH]cc1Cl,inactive,inactive,inactive,inactive,inactive,inactive,inactive,inactive,inactive,21.3 µM (active),–,inactive,18.8 µM (active),23.7 µM (active),26.6 µM (active),inactive,–,–,–,–
CC(C)(C)c1ccc(CN2CCN(C(c3ccccc3)c3ccc(Cl)cc3)CC2)cc1 (stereo unspecified),inactive,inactive,inactive,inactive,inactive,inactive,inactive,inactive,inactive,–,inactive,inactive,5.31 µM (active),4.22 µM (active),8.41 µM (active),inactive,–,inactive,inactive,inactive
CCCCCCCCCCCCCCCC(=O)O[C@@H]1CC(C)=C(/C=C/C(C)=C/C=C/C(C)=C/C=C/C=C(C)/C=C/C=C(C)/C=C/C2=C(C)C[C@@H](OC(=O)CCCCCCCCCCCCCCC)CC2(C)C)C(C)(C)C1,inactive,inactive,inactive,inactive,inactive,inactive,inactive,inactive,inactive,12 µM (active),–,inactive,inactive,–,inactive,inactive,–,–,–,–
CC1=C(/C=C/C(C)=C/C=C/C(C)=C/C=C/C=C(C)/C=C/C=C(C)/C=C/C2=C(C)C[C@@H](O)CC2(C)C)C(C)(C)C[C@H](O)C1,inactive,inactive,inactive,inactive,inactive,inactive,inactive,inactive,inactive,23.9 µM (active),–,inactive,7.5 µM (active),13.3 µM (active),11.9 µM (active),inactive,–,inactive,29.8 µM (active),–
